Reference: PubChem BioAssay AID1347131 (National Center for Advancing Translational Sciences (NCATS), 2019)
Hit rate of the full screen: of about 410,000 compounds, about 2,000 (0.49%) were called active. A call without a number means that no potency is given here. Inconclusive results (about 8%) are left out. The call rests on the fitted dose curve; tested in HEK293 reporter line. The sample as a whole holds a higher share of actives than the screen did.

assay: qHTS Assay for Foot and Mouth Disease Virus Antivirals: Primary Screen against the MLPCN compound library; conditions: FMDV antiviral cell-based qHTS; series mostly up to 57.9 µM; further: nearly all actives have a fitted effect of over 55% in size
Potency means the concentration at half of the fitted maximal effect.

Row | Structure (SMILES) | Potency
1 | OC[C@@H]1CN(Cc2ccc(Cl)cc2)C[C@H](n2cnc3c(NC4CCCC4)ncnc32)O1 | inactive
2 | COc1cc(NC(=O)N2CCC3(CC2)Nc2ccccc2-n2cccc23)cc(OC)c1OC | inactive
3 | Cc1nn(-c2cccc(Cl)c2)c2c1C(c1ccncc1)C(C#N)=C(N)O2 (configuration not stated) | inactive
4 | O=S(=O)(c1cccs1)N1CCN(CCc2ccccc2)CC1 | inactive
5 | CCOC(=O)CNC(=O)CSc1nnc(NC(=O)c2ccc(C)cc2)s1 | 12.6 µM (active)
6 | CCOc1ccc(S(=O)(=O)N2CCC(n3c(C)nc4cccnc43)CC2)cc1 | inactive
7 | Cc1ccc(S(=O)(=O)N2CCN(C(=O)/C=C/c3ccccc3)CC2)cc1C | inactive
8 | O=C1NC(=O)N(Cc2ccccc2)C(=O)/C1=C\N1CCCc2ccccc21 | inactive
9 | CCCOc1ccccc1C(=O)N(Cc1cccc(Br)c1)C1CCS(=O)(=O)C1 (configuration not stated) | inactive
10 | COc1ccc(C(O)(CC(C)C)C(CN2CCOCC2)c2ccccc2)cc1 (configuration not stated) | inactive
11 | CCOCCc1nnc(NC(=O)CS(=O)(=O)Cc2ccccc2)s1 | inactive
12 | Cc1ccsc1C(=O)Nc1ccc2c(c1)OCCO2 | 22.4 µM (active)
13 | COCCn1c(C)cc(C(=O)COC(=O)c2ccc[nH]c2=O)c1C | inactive
14 | COc1ccccc1CNC(=O)c1ccc(CS(=O)(=O)c2ccccc2C)o1 | inactive
15 | COC(=O)C1=C(c2ccc(-c3ccccc3)c(F)c2)C[C@@H]2CC[C@H]1N2C(=O)NC1CCCCC1 | inactive
16 | Cc1ccc(/C=C2/C(=N)N3N=C(CC(=O)N4CCCC4)SC3=NC2=O)o1 | inactive
17 | CC(C)CC(=O)Nc1ccccc1N1CCN(c2ccccc2)CC1 | inactive
18 | CCC(=O)N1CCc2cc(Br)cc(S(=O)(=O)CCC(=O)NCc3ccccc3OC)c21 | inactive
19 | O=C(NC1CCC(=O)N(CCOc2ccccc2)CC1)OCc1ccccc1 (configuration not stated) | inactive
20 | COc1cccc(N2CCN(C(=O)c3ccc4c(Cl)c5c(nc4c3)CCCC5)CC2)c1 | inactive
21 | CCOc1ccc2nc(NS(=O)(=O)c3ccc(NC(C)=O)cc3)sc2c1 | inactive
22 | CCc1nnc(NC(=O)CSc2nc(-c3ccccc3)cc(-c3ccc(F)cc3)c2C#N)s1 | inactive
23 | C=C[C@H](Cc1ccccc1)N(Cc1ccccc1)S(=O)(=O)N(Cc1ccccc1)[C@H](C=C)Cc1ccccc1 | inactive

Row | Structure (SMILES) | Potency
24 | Cc1c(NC(=O)CN2CCN(c3cccc(Cl)c3)CC2)c(=O)n(-c2ccccc2)n1C | inactive
25 | CC(Sc1nc2ccccc2c(=O)n1CC1CCCO1)C(=O)N(C)c1ccccc1 (configuration not stated) | inactive
26 | CC1CCC(C(C)C)C(OC(=O)Cn2c(-c3ccc(Br)cc3)[n+](C)c3ccccc32)C1 (configuration not stated) | 15.8 µM (active)
27 | COc1ccc(CN2CCNC(=O)C2CC(=O)NC2CCCC2)c(OC)c1 (configuration not stated) | inactive
28 | CN(C)c1ccc(/C=C/c2ccc3ccccc3n2)cc1 | inactive
29 | O=C(Nc1ccc2nc(SCCOc3ccccc3)sc2c1)c1cccs1 | inactive
30 | O=C(CSc1nc2ccccc2c(=O)n1Cc1ccco1)c1ccc(F)cc1 | inactive
31 | CCOc1ccc(-c2nnc(NC(=O)COc3ccccc3F)o2)cc1 | inactive
32 | CCOc1ccccc1N1CCN(CC(=O)Nc2ccccc2C(=O)NC2CC2)CC1 | inactive
33 | Cc1ccc(C(=O)Cn2c3c(sc2=N)CCCC3)cc1 | 7.94 µM (active)
34 | CC1(Cc2cc(Cl)ccc2C(F)(F)F)C(=O)Nc2c(Cl)cccc21 (configuration not stated) | inactive
35 | N#CC1=C(N)Nc2nc3ccccc3n2C1c1ccc(F)cc1 (configuration not stated) | inactive
36 | O=C(CSc1nnc2c(Cl)cc(Cl)cn12)N1CCOCC1 | inactive
37 | CCn1c(N2CCC(C)CC2)nc2c1c(=O)n(C)c(=O)n2C | inactive
38 | Cc1cc(C)c2sc(N(CCN(C)C)C(=O)c3c(F)cccc3F)nc2c1 | inactive
39 | Cc1ccc(-c2ccc(=O)n(Cc3cc(C)ccc3C)n2)cc1 | inactive
40 | Cc1ccc(C(=O)OCC(=O)Nc2ccc(C)c(S(=O)(=O)N3CCCCC3)c2)c(O)c1 | inactive
41 | Cc1cc(NC(=O)c2ccc3c(c2)OCO3)ccc1NC(=O)c1ccccc1 | inactive
42 | Cc1ccc(NC(=O)COC(=O)C2CC2C)c(S(=O)(=O)N2CCCCC2)c1 (configuration not stated) | inactive
43 | CC(C)Oc1ccc(CNC(=O)c2cccc(NC(=O)N3CCSc4ncccc43)c2)cc1 | 20 µM (active)
44 | CSc1ccc(/C=C/c2nc3ccccc3n2S(=O)(=O)c2ccc(F)c(C)c2)cc1 | 20 µM (active)
45 | Cc1cc2ncc(-c3cccs3)nc2cc1C | 11.2 µM (active)
46 | COc1ccc(CN2CCNC(=O)C2CC(=O)N(C)Cc2ccno2)c(F)c1 (configuration not stated) | inactive

Row | Structure (SMILES) | Potency
47 | CN1/C(=C\C(=O)c2ccco2)C(C)(C)c2ccccc21 | inactive
48 | COc1cc(OC)cc(C(=O)Nc2nnc(SCC(=O)NCc3ccco3)s2)c1 | inactive
49 | O=C(/C=C/Nc1ccc(F)cc1F)c1ccco1 | 10 µM (active)
50 | CS(=O)(=O)c1ccc(C(=O)Nc2cccc(-c3nc4ccccc4[nH]3)c2)cc1 | inactive
51 | COc1ccc(-c2cc3c(=O)n(CC(=O)Nc4cccc(Cl)c4)nc(C)n3n2)cc1 | inactive
52 | COc1cc(NS(=O)(=O)c2ccc(C)cc2C)cc(OC)c1OC | 20 µM (active)
53 | CC(C)c1ccc(NC(=O)c2cc(S(=O)(=O)N(C)C3CCCCC3)ccc2F)cc1 | inactive
54 | Cc1cc(S(=O)(=O)N2CCN(c3ccccc3F)CC2)ccc1-n1cnnn1 | inactive
55 | Cc1[nH]n(-c2ccc(F)cc2)c(=O)c1/C=N/c1sc2c(c1C#N)CCCC2 | inactive
56 | CC(=O)N1CCc2c(sc3c2c(=O)n(CCc2ccccc2)c(=O)n3Cc2cccc(C)c2)C1 | inactive
57 | CC(OC(=O)/C=C/c1ccco1)C(=O)NC1CCCCC1C (configuration not stated) | inactive
58 | Cn1c(-c2ccccc2)cc2onc(-c3ccccc3)c2c1=O | 8.91 µM (active)
59 | Cc1ccc(/C=C/c2nc3ccccc3c(=O)n2CCc2ccccc2)cc1 | inactive
60 | CCc1ccc(OCc2ccc(C(=O)O)o2)cc1 | 10 µM (active)
61 | Cc1ccc(-c2cc(-c3ccccc3)cc(-c3ccccc3)[n+]2-c2ccccc2C(=O)O)cc1 | inactive
62 | CN(CCOc1ccc(Cl)cc1)CC(=O)Nc1ccc(OC(F)(F)F)cc1 | inactive
63 | Cn1c(=O)[nH]c(=O)c2c1nc(NCc1ccccc1)n2CCCc1ccccc1 | inactive
64 | Cc1cc(-c2nc3cc(F)ccc3s2)ccc1N | 12.6 µM (active)
65 | Cc1ccc(S(=O)(=O)N(C)C)cc1NC(=O)COc1cccc(-n2cnnn2)c1 | inactive
66 | Cc1oc(-c2ccc(Cl)cc2)nc1CN1CCCC(C(=O)NCCCN2CCCC2=O)C1 (configuration not stated) | 7.94 µM (active)
67 | Cc1onc(-c2ccccc2)c1C(=O)n1nnc2ccccc21 | inactive
